Here are results for 7 sequences from the supplement of paper PMC6555819.

Holding throughout (assay): PBM binding z-score (relative to random genomic background probes); higher = stronger binding; sequences stand for … in GC…GCGATTGACAGCGTAGAATGAAGG
Assay [1] concerns FXR:RXRa (NR concentration 270 nM, RXRa partner concentration 90 nM). The essentials: (§1)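 On custom Agilent 4×180K arrays, double-stranded probes with 34-nt variable regions carried direct-repeat seeds, single-nucleotide variants, half-site ablations or random human genomic background. Ligand-free nuclear receptor dimers were applied for 1 h, and binding was read with antibodies against each partner (one per run). Binding z-scores come from regression-normalized fluorescence, with the random background probes as reference.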

The test system of assay [2] is LXRa:RXRa (NR concentration 270 nM, RXRa partner concentration 90 nM). Put shortly: as §1
Assay [3] relates to LXRa homodimer (NR concentration 270 nM). Put shortly: as §1
Assay [4] has as its system LXRb:RXRa (NR concentration 270 nM, RXRa partner concentration 90 nM). The essentials:
as §1

Assay [5] concerns LXRb homodimer (NR concentration 270 nM). Put shortly:
as §1

Assay [6] deals with PPARa:RXRa (NR concentration 270 nM, RXRa partner concentration 90 nM). The essentials:
as §1

The subject of assay [7] is PPARg:RXRa (NR concentration 180 nM, RXRa partner concentration 90 nM). The essentials: as §1
Assay [8] concerns PPARg:RXRa 270nM:90nM, anti-RXR (NR concentration 270 nM, RXRa partner concentration 90 nM). Put shortly: as §1
Assay [9] has as its system PPARg:RXRa 30nM:10nM, anti-RXR (NR concentration 30 nM, RXRa partner concentration 10 nM). The essentials:
as §1

Assay [10] deals with PPARg:RXRa 90nM:30nM, anti-RXR (NR concentration 90 nM, RXRa partner concentration 30 nM). Put shortly: as §1
Assay [11] relates to PPARg:RXRa DBDmut IVT, anti-RXR (DBD mutation: RXRa K156A/R161A, NR concentration 270 nM, RXRa partner concentration 90 nM). The essentials: as §1
Assay [12] deals with PPARg:RXRa IVT, anti-PPARg (NR concentration 270 nM, RXRa partner concentration 90 nM). Put shortly: as §1
Assay [13] relates to PPARg DBDmut:RXRa IVT, anti-PPARg (DBD mutation: PPARg1 K132A/R137A, NR concentration 270 nM, RXRa partner concentration 90 nM). The essentials:
as §1

Assay [14] concerns PPARg DBDmut IVT, anti-PPARg (DBD mutation: PPARg1 K132A/R137A, NR concentration 270 nM). Put shortly:
as §1

Assay [15] concerns PPARg homodimer (NR concentration 180 nM). Put shortly:
as §1

The test system of assay [16] is PXR:RXRa (NR concentration 270 nM, RXRa partner concentration 90 nM). The essentials:
as §1

Assay [17] concerns PXR homodimer (NR concentration 270 nM). The essentials: as §1
Assay [18] deals with RARa:RXR (NR concentration 270 nM, RXRa partner concentration 90 nM). Put shortly:
as §1

The subject of assay [19] is RARa homodimer (NR concentration 270 nM). The essentials:
as §1

In assay [20] the test system is RARb:RXRa (NR concentration 270 nM, RXRa partner concentration 90 nM). The essentials:
as §1

For CTACCAAGGTGAACAAGGTCGTTGGTTACTATTC, the PBM binding z-score in [1] is 1.39; in assay [2], 1.4; in assay [3], 0.281; in assay [4], 1.71; in [5], -0.365; in [6] it was 2.45. The PBM binding z-score in assay [7] was 0.875; in assay [8] it was 1.37; in assay [9] it was -0.194; in assay [10], 0.758; in [11] it was 1.96; in assay [12] it was 2.45. The PBM binding z-score in assay [13] is 0.303; in [14] it was -0.188; in assay [15], 0.751; in assay [16] it was 2.75; in [17] it was 2.32; in assay [18], 2.28. For the same sequence, the PBM binding z-score was determined as 0.473 in assay [19] and 2.14 in assay [20].

TCTTGTAGATCAGCAGGTTACGAAAGCTGGCCAA: the PBM binding z-score in assay [1] was 0.0711; in [2], -0.119; in assay [3] it was -0.159; in assay [4], 0.185; in assay [5], -0.369; in [6], 0.613. The PBM binding z-score in [7] was -0.304; in assay [8], 1.48; in assay [9], 2.34; in assay [10], 1.87; in [11], 1.6; in [12], 0.645. Besides, the PBM binding z-score in [13] is -0.743; in [14], -0.301; in [15], -0.303; in [16], -0.0656; in assay [17], -0.456; in [18], 0.298. Also, the results for the PBM binding z-score in assay [19] and in assay [20] were -0.436 and 0.143, respectively.

Turning to CCTAACGGGTCACGAGGTTATAGCACGACGAGCG, the PBM binding z-score in assay [1] was 6.1; in assay [2], 4.05; in [3] it was 0.263; in assay [4], 3.54; in assay [5] it was -0.146; in [6] it was 5.76. The PBM binding z-score in assay [7] came to 6.41; in assay [8], 5.88; in assay [9], 2.76; in [10], 4.48; in [11], 3.39; in assay [12], 4.94. Besides, the PBM binding z-score came to 1.47 in [13]; 0.866 in assay [14]; 2.3 in [15]; 4.45 in assay [16]; 0.408 in assay [17]; 5.55 in assay [18]. Further, the PBM binding z-score in assay [19] came to 1.42; in assay [20], 4.27.

For the sequence CCTAGGAGGACAGAAGGTCAGAGCTGTCCGCTTT, the PBM binding z-score in assay [1] is 1.3; in [2] it was 1.59; in [3], 0.0675; in assay [4], 1.11; in [5], -0.837; in assay [6], 1.93. In addition, the PBM binding z-score was 0.741 in assay [7]; 2.08 in assay [8]; -0.108 in assay [9]; 1.7 in assay [10]; 0.0548 in assay [11]; 0.781 in [12]. Moreover, the PBM binding z-score in [13] was -1.45; in assay [14], -0.918; in assay [15], 0.868; in assay [16], 1.59; in assay [17], -0.0903; in [18], 1.98. In addition, the PBM binding z-score in assay [19] turned out to be 0.629; in [20] it was 3.02.

On to ACTCAAAGTTCATCTAGGTAACGTAAGATATGCT, for which the PBM binding z-score in assay [1] was found to be 6.73; in assay [2], 6.05; in [3], 5.36; in assay [4], 4.18; in assay [5] it was 2.43; in assay [6], 4.79. The PBM binding z-score in assay [7] was 3.49; in [8] it was 3.98; in assay [9], 1.56; in [10], 2.74; in assay [11], 1.43; in [12], 2.81. Besides, the PBM binding z-score in [13] was found to be 2.23; in [14] it was 2.06; in assay [15] it was 3.4; in assay [16] it was 5.34; in [17], 7.92; in [18], 4.08. For the same sequence, the PBM binding z-score in assay [19] is 2.11; in [20], 5.33.

As to TCATATAGGTAAAAGGTGAAAGCCGGTGTGGTAA, the PBM binding z-score in [1] was 1.71; in assay [2] it was 2.07; in assay [3] it was 0.0111; in assay [4], 1.77; in [5] it was -0.0293; in assay [6], 5.73. For the same sequence, the PBM binding z-score in [7] was 8.8; in assay [8], 8.59; in [9] it was 8.83; in assay [10], 9.1; in [11], 5.44; in assay [12] it was 4.98. Also, the PBM binding z-score in [13] was 0.678; in assay [14], 1.17; in assay [15], 1.42; in assay [16], 1.58; in [17] it was 0.293; in assay [18], 2.92. Besides, the PBM binding z-score in assay [19] turned out to be 0.942; in assay [20], 1.95.

Turning to TCTTGTAGATCAGCAGGTTAAGACAGCTGGCCAA, the PBM binding z-score in assay [1] was 0.409; in [2], 0.423; in [3], -0.459; in [4], 0.114; in assay [5], -0.579; in assay [6] it was 0.79. Further, the PBM binding z-score in assay [7] was -0.112; in assay [8] it was 1.46; in assay [9] it was 2.57; in assay [10] it was 2.02; in assay [11] it was 1.91; in assay [12], 0.417. For the same sequence, the PBM binding z-score in assay [13] is 0.269; in [14], 0.156; in assay [15] it was 0.137; in [16], 0.129; in assay [17] it was -0.0251; in assay [18], 0.309. In addition, the PBM binding z-score in assay [19] turned out to be 0.389; in assay [20] it was 0.0665.
